Results taken from PubChem BioAssay AID434973 (Sanford-Burnham Center for Chemical Genomics, 2010).
The whole screen tested about 330,000 compounds, of which about 4,900 (1.5%) were called active. Many of the other results were omitted from the sample, so actives are more common in it than they were. Values without a mark were called inactive.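 Rule for the calls: active = inhibition above about 50% at the single test dose (limit read from the data); inactive = the rest.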

The molecules below were run against Sentrin-specific protease 7 (Homo sapiens) (UniProt Q9BQF6) (assay: blockers of human SENP7 peptidase activity – biochemical, luminescence, uHTS, primary screen (AID 434973;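 note: plate controls were DMSO with enzyme for no effect and no enzyme buffer wells for full effect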)). Conditions: recombinant SENP7, Z-RLRGG-aminoluciferin luminescence, 40 min; at 5 µM; stronger effect = higher value.

Compared with `O=C(c1ccccc1F)N(Cc1ccccc1)Cc1ccccc1`, `CC1C(=O)N(Cc2ccccc2)c2ccccc2N1C(=O)c1ccccc1` (configuration not stated) is higher in inhibition: -9.2% for the first, -2.81% for the second.

First: Cc1c(Cl)c([N+](=O)[O-])nn1Cc1ccc(C(=O)N/N=C\c2cc(Cl)ccc2O)o1
Second: Cc1n[nH]c(=O)c2c(NC(=O)CSc3cc(Cl)ccc3Cl)oc(C)c12
The inhibition of the first is higher: 10.1% for the first, -0.542% for the second.

Compared with `CCN(CC)S(=O)(=O)c1ccc(OC(C)C)c(N)c1`, `CCN(CC)S(=O)(=O)c1ccc(N2CCOCC2)c(NC(=O)c2ccc(=O)n(C)n2)c1` is lower in inhibition: 2.51% for the first, -0.97% for the second.

Going from `CC(=O)C1C(c2ccc(Cl)cc2)c2c(n[nH]c2C)CC1(C)O` (configuration not stated) to `Cc1ccc(-n2c(-c3ccc(Cl)cc3)n[nH]c2=S)cc1`, the inhibition rises from -1.26% to -0.859%.

Compared with `CC(=O)NNC1=Nc2ccccc2N(C)C(C)C1` (configuration not stated), `Cc1cnc(C(=O)OCC(=O)N2CCc3ccccc32)cn1` is lower in inhibition: 1.41% for the first, -1.46% for the second.

Compared with `CCc1cc(=O)oc2cc(OCC(=O)N3CCCc4ccccc43)ccc12`, `Cc1cc2oc(=O)cc(CN(C)Cc3ccc(OC(F)F)cc3)c2cc1Cl` is higher in inhibition: -13.1% for the first, 5.95% for the second.

Compared with `Cc1ccnc(N2C(=O)c3ccc([N+](=O)[O-])cc3C2=O)c1`, `Cc1ccc(-c2cn(S(=O)(=O)c3cccc([N+](=O)[O-])c3)nc2N)cc1` is higher in inhibition: -0.103% for the first, 1.39% for the second.

First: CC(C)(C)c1cc[n+](-c2[nH]c(=O)sc2/C=N/N=C(\[O-])c2ccccc2)cc1
Second: CC(OC(=O)CN1C(=O)c2ccccc2C1=O)C(=O)c1ccccc1 (configuration not stated)
The inhibition of the first is lower: 1.22% for the first, 5.15% for the second.

First: CCC(C)C(NC(=O)C1CCC(=O)N1C(=O)OCc1ccccc1)C(=O)NC(C(=O)N1CCCC1C(N)=O)C(C)CC (configuration not stated)
Second: O=C(CCNC(=O)C1CCN(S(=O)(=O)c2ccccc2)CC1)NC1CC1
The inhibition of the first is lower: -7.38% for the first, -2.25% for the second.

Going from `Cc1ccc(NC(=O)c2ccccn2)cc1S(=O)(=O)N1CCOCC1` to `O=C(O)c1ccc(S(=O)(=O)N2CCOCC2)o1`, the inhibition falls from -1.52% to -7.75%.

First: O=C(COC(=O)c1ccccn1)NNC(=O)c1ccc(Br)cc1
Second: O=C(COC(=O)c1ccccn1)NNC(=O)c1ccc([N+](=O)[O-])cc1
The inhibition of the first is higher: 8.04% for the first, 4.18% for the second.

Compared with `COc1ccc(C(=O)O/N=C(\N)c2ccccn2)cc1[N+](=O)[O-]`, `CCOc1ccccc1NC(=O)c1cccnc1` is lower in inhibition: 10.4% for the first, -1.12% for the second.

Compared with `CCCCN=C(N)/C(C(=O)OCC)=C(\O)c1ccc(OC)cc1`, `Cc1noc(C)c1COC(=O)COc1ccc(-c2ccccc2)cc1` is lower in inhibition: 13.1% for the first, 6.3% for the second.

Going from `CCc1ccc(NC(=O)CN2C(=O)COc3ccc(S(=O)(=O)N4CCCC4)cc32)cc1` to `CC(C(=O)Nc1ccc(S(=O)(=O)N2CCCC2)cc1)N(C)Cc1ccc(F)cc1` (configuration not stated), the inhibition rises from 2.36% to 8.65%.

Compared with `C=C(Br)Cn1c(CCCC)nc2ccccc21`, `CN(C(=O)CSc1nncc2ccccc12)C1CCCCC1` is lower in inhibition: 2.52% for the first, -7.84% for the second.

Going from `CC(C)Oc1ccc(Oc2ccc(C(F)(F)F)cn2)cc1` to `O=C(Nc1ccc(Cl)cc1)c1cc2nc(C3CC3)cc(C(F)(F)F)n2n1`, the inhibition rises from -3.04% to 2.83%.

Compared with `O=[N+]([O-])c1cccc(C2=NCCS2)c1`, `CCN1CCN(c2nc(Nc3cccc(F)c3)nc(N)c2[N+](=O)[O-])CC1` is lower in inhibition: -1.11% for the first, -8.75% for the second.

First: COc1ccc(C(=O)n2nc(C)c(Br)c2C)cc1OC
Second: COc1cc(C(=O)OC2CCOC2=O)c([N+](=O)[O-])cc1OC (configuration not stated)
The inhibition of the first is higher: 0.64% for the first, -1.58% for the second.

Going from `COC(=O)CN1C(=O)[C@H]2[C@@H](/C=C/c3ccccc3)N3C(=O)CN(CC4CC4)C(=O)[C@@]3(Cc3ccccc3)[C@H]2C1=O` to `O=C(CC1C(=O)NCCN1CC(c1ccccc1)c1ccccc1)NCCc1cn[nH]c1` (configuration not stated), the inhibition rises from -16.2% to -0.769%.

Compared with `CCOC(=O)CSc1nnc(-c2ccc([N+](=O)[O-])cc2)o1`, `CCOC(=O)CSc1nnc(-c2cccc(Br)c2)o1` is lower in inhibition: -2.17% for the first, -6.07% for the second.

Going from `CCOc1ccc(NC(=O)CN(C)C(=O)c2cccc(S(=O)(=O)N3CCCC3)c2)cc1OCC` to `CN(C)C(=O)c1ccc(NC(=O)COC(=O)c2cc3c(s2)CCCCC3)cc1`, the inhibition rises from -6.73% to -2.04%.

First: Cc1ccc(-c2cc(N)on2)cc1
Second: CSc1nnc2ccc(-c3ccc(C)cc3)nn12
The inhibition of the first is higher: -4.29% for the first, -16.3% for the second.

Going from `Cc1cc(N2CCOCC2)nc(-c2ccc(Br)cc2)n1` to `O=C(c1ccc(F)cc1)n1cc(C(=S)N2CCOCC2)c2ccccc21`, the inhibition rises from -7.07% to -1.66%.

Going from `O=C1C2C3C=CC(C3)C2C(=O)N1c1ccc(S(=O)(=O)Nc2nccs2)cc1` (configuration not stated) to `COc1ccccc1NC(=O)c1ccc2nc(N3C(=O)CCC3=O)sc2c1`, the inhibition falls from 4.27% to -10.2%.

First: CN(C)c1cccc(C(=O)N2CCC(n3nccc3NC(=O)C3CCOC3)CC2)c1 (configuration not stated)
Second: CC(=O)Nc1ccc(CN2CCC(Oc3ccc(C(=O)N4CCCC4)cc3)CC2)cc1
The inhibition of the first is higher: 9.95% for the first, 0.753% for the second.

First: CCCCC(=O)Nc1c2c(nn1-c1ccc([N+](=O)[O-])cc1)CS(=O)(=O)C2
Second: CCN(CC(=O)Nc1ccccc1C(F)(F)F)C(=O)C1CCN(C(=O)Nc2ccccc2)CC1
The inhibition of the first is lower: -1.87% for the first, 3.1% for the second.

Going from `COc1cc(Cl)cc(C2NC(=O)NC(C)=C2C(=O)NCc2ccccc2)c1O` (configuration not stated) to `CCC(CO)Oc1cc(NCc2ccccc2)c2ncn(C3CCCC3)c2c1` (configuration not stated), the inhibition rises from -4.23% to 8.26%.

Compared with `O=C(COC(=O)c1c2c(nc3ccccc13)CCCC2)c1ccc(Br)s1`, `O=C(COC(=O)c1ccncc1)c1ccccc1` is lower in inhibition: 14.3% for the first, -15% for the second.

First: Cn1cccc1C(=O)OCC(=O)NCCc1ccccc1
Second: O=C(c1ccco1)N1CCN(C(=O)c2cc(-c3ccccc3F)no2)CC1
The inhibition of the first is lower: -5.93% for the first, 4.1% for the second.

First: O=C(CSc1nncn1-c1cccnc1)N1CCOCC1
Second: O=C(CSC(=S)N1CCOCC1)c1cc(Br)cc(Br)c1O
The inhibition of the first is higher: 5.85% for the first, 1.34% for the second.

Compared with `CC1CN(c2cc(=O)n(-c3cccc(Br)c3)c(=O)[nH]2)CC(C)O1` (configuration not stated), `CC1CN(C(=S)SCC(=O)c2ccccc2)CC(C)O1` (configuration not stated) is lower in inhibition: 4.5% for the first, 1.97% for the second.

First: CCOC(=O)N1CCC(NC(=O)c2cnn3ccccc23)CC1
Second: CN(C(=O)c1cc2c(=O)n3ccccc3nc2s1)C1CCCCC1
The inhibition of the first is higher: -0.379% for the first, -3.91% for the second.

Compared with `Cc1ccc(S(=O)(=O)/N=S(\C)C(C)C)cc1` (configuration not stated), `CC(C)c1ccc(C(=O)OC2CCOC2=O)cc1` (configuration not stated) is higher in inhibition: -7.18% for the first, 5.83% for the second.

First: CCC(C)(C(=O)NC1CCCC1)N(C(=O)CNC(C)=O)c1ccc(C)cc1 (configuration not stated)
Second: O=C(NCCCc1ccccc1)C1CCC(CNc2c(N3CCCCC3)c(=O)c2=O)CC1 (configuration not stated)
The inhibition of the first is lower: -2.07% for the first, 3.15% for the second.

Compared with `CCn1cc(C(=O)N[C@@H](C)C(=O)NCCO)c(=O)c2cc3c(cc21)OCO3`, `O=C(CN1CCN(c2ccccc2F)CC1)c1ccc2c(c1)OCO2` is higher in inhibition: -6.11% for the first, 8.23% for the second.

Compared with `CC(C)n1cnc2c(NCc3ccccc3)cc(N[C@@H](CO)Cc3ccccc3)cc21`, `N#C/C(C(=S)Nc1ccccc1)=C1/NN=C(N2CCOCC2)N1c1ccccc1` is lower in inhibition: 35.9% for the first, -1.15% for the second.

Going from `CCCC(=O)Nc1nnc(CC(=O)OCC)s1` to `CC(Sc1sc(=S)sc1SC(C)C(=O)O)C(=O)O` (configuration not stated), the inhibition rises from -2.16% to -0.431%.

Compared with `O=C(Cn1c(=S)nc2ccccn21)N1CCc2ccccc2C1`, `COc1cccc(Nc2nc(N)c([N+](=O)[O-])c(NCc3ccco3)n2)c1` is higher in inhibition: -0.589% for the first, 3.33% for the second.

Compared with `O=C(NCC1CCCO1)c1cc2c(s1)CCCC2` (configuration not stated), `CC1CCc2sc3nc(N4CCN(CCO)CC4)n4ncnc4c3c2C1` (configuration not stated) is lower in inhibition: 7.59% for the first, -6.6% for the second.

With `Cc1ccc(-n2cc3ccc([N+](=O)[O-])cc3n2)cc1` the inhibition was 87.9% (active).
In the case of `Cc1ccc(C(=O)O/N=C(\N)c2ccccn2)cc1Cl`, the inhibition is reported as 95.8% (active).
With `N/C(=N\OC(=O)c1ccc([N+](=O)[O-])cc1)c1ccccn1` the inhibition was 94.8% (active).
`FC(F)(F)c1ccnc(Oc2ccc(C3=NCCS3)cc2)c1` was tested, and the inhibition was 67.2% (active).
For `CCCCSc1nnc(-c2ccc(C)cc2)o1`, the inhibition was 58.9% (active).
For `Cc1ccc(-c2cn3cc(C)ccc3n2)cc1`, the inhibition was 86.5% (active).
With `Cc1ccc2nc(-c3ccc(Br)cc3)cn2c1` the inhibition was 89.3% (active).
`Cn1cccc1C(=O)OCC(=O)c1ccc(Br)s1` was tested, and the inhibition was 82.4% (active).
In the case of `O=C(c1cnn2ccccc12)N1CCc2ccccc21`, the inhibition is reported as 52.8% (active).
In the case of `COc1ccccc1NC(=O)c1ccc(N2CC3CC(C2)c2cccc(=O)n2C3)c(NC(=O)c2cccnc2)c1` (configuration not stated), the inhibition is reported as 70.4% (active).
In the case of `O=C(Oc1ccc(-c2nc(-c3ccccn3)no2)cc1)c1ccccc1`, the inhibition is reported as 99.8% (active).
With `CN(c1ccc2nc3ccccc3c(=O)n2n1)C1CCCCC1` the inhibition was 93.7% (active).
In the case of `CC(C)n1cnc2c(NCc3ccccc3)cc(OCC3CCN(C)CC3)cc21`, the inhibition is reported as 52.7% (active).
In the case of `O=C(OC1CCOC1=O)c1ccc(-c2nc3ccccc3s2)s1` (configuration not stated), the inhibition is reported as 96.8% (active).
For `O=C(c1ccc(F)cc1)n1c(=S)nc2ccccn21`, the inhibition was 96.3% (active).
In the case of `O=C(Nc1ccc(F)cc1)c1cc2c(s1)CCCC2`, the inhibition is reported as 87% (active).
For `O=C(CSC(=S)N1CCOCC1)c1ccccc1`, the inhibition was 62.7% (active).
With `CNc1nc(Nc2ccc(C)c(Cl)c2)nc(N)c1[N+](=O)[O-]` the inhibition was 99.9% (active).
`Fc1ccccc1-c1cc2cc3c(cc2cn1)OCO3` was tested, and the inhibition was 77.3% (active).
